Experimental data: paper PMC5540273 (PLoS ONE, 2017)

Legend:
Details in all cases: concentration: 1 μM, replicates: in singlicate; n = 1
CDK3 = system: CDK3
CDK4-cyclinD1 = system: CDK4-cyclinD1
CDK4-cyclinD3 = system: CDK4-cyclinD3
CDK4 = system: CDK4
CDK5 = system: CDK5
CDK7 = system: CDK7
CDK8 = system: CDK8
CDK9 = system: CDK9
CDKL1 = system: CDKL1
CDKL2 = system: CDKL2
CDKL3 = system: CDKL3
CDKL5 = system: CDKL5
CHEK1 = system: CHEK1
CHEK2 = system: CHEK2
CIT = system: CIT
CLK1 = system: CLK1
CLK2 = system: CLK2
CLK3 = system: CLK3
CLK4 = system: CLK4
CSF1R-autoinhibited = system: CSF1R-autoinhibited
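Further: KINOMEscan kinase panel screen.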

Structure (SMILES) | %Inh (CDK3) | %Inh (CDK4-cyclinD1) | %Inh (CDK4-cyclinD3) | %Inh (CDK4) | %Inh (CDK5) | %Inh (CDK7) | %Inh (CDK8) | %Inh (CDK9) | %Inh (CDKL1) | %Inh (CDKL2) | %Inh (CDKL3) | %Inh (CDKL5) | %Inh (CHEK1) | %Inh (CHEK2) | %Inh (CIT) | %Inh (CLK1) | %Inh (CLK2) | %Inh (CLK3) | %Inh (CLK4) | %Inh (CSF1R-autoinhibited)
COc1cc(Nc2nccc(N3CCC(NC(=O)C(C)c4ccc(Cl)cc4)C3)n2)cc(OC)c1OC (stereo not drawn) [GSK1379757] | 0% | 0% | 0% | 36% | 0% | 0% | 22% | 0% | 9% | 2% | 0% | 0% | 0% | 8% | 9% | 22% | 0% | 43% | 18% | 0%
COc1ccc(CNC(=O)NC2CCN(c3ccnc(Nc4ccc(F)cc4)n3)C2)cc1 (stereo not drawn) [GSK1379706] | 20% | 52% | 0% | 49% | 0% | 4% | 60% | 5% | 10% | 31% | 0% | 0% | 8% | 48% | 9% | 16% | 0% | 0% | 8% | 50%
COC(=O)c1c(-c2ccccc2)c2cc(Br)ccc2c(=O)n1Cc1ccc(NC(=O)CCC(=O)O)cc1 | 5% | 0% | 0% | 8% | 0% | 5% | 0% | 0% | 1% | 0% | 12% | 6% | 0% | 25% | 33% | 0% | 0% | 0% | 17% | 0%
O=c1cc(N2CCOCC2)nc2n(Cc3ccc(F)c(Cl)c3)ccn12 [GSK2297099] | 6% | 0% | 20% | 0% | 0% | 0% | 10% | 7% | 10% | 8% | 0% | 10% | 4% | 0% | 4% | 63% | 45% | 26% | 45% | 0%
Cc1nnc(-c2ccc(C)c(-c3ccc(C(=O)O)cc3)c2)o1 [GW608005] | 0% | 0% | 0% | 29% | 0% | 0% | 21% | 0% | 0% | 6% | 0% | 0% | 5% | 0% | 32% | 10% | 0% | 0% | 0% | 0%
COc1cc2nccc(Nc3cccc(Oc4ccccc4)c3)c2cc1OC.Cl [GW284543] | 0% | 1% | 0% | 30% | 0% | 0% | 37% | 0% | 9% | 7% | 0% | 0% | 0% | 0% | 0% | 21% | 0% | 0% | 0% | 32%
O=C(NCCNc1ccnc(Nc2ccc(F)cc2)n1)Nc1ccc2c(c1)OCO2 [GSK1379882] | 0% | 0% | 0% | 8% | 0% | 0% | 25% | 7% | 0% | 15% | 0% | 4% | 0% | 18% | 44% | 17% | 13% | 9% | 17% | 13%
COc1cccc(-n2cnc3c(N)ncnc32)c1 [SKF-97416] | 17% | 37% | 0% | 31% | 0% | 33% | 0% | 0% | 13% | 8% | 0% | 14% | 0% | 25% | 8% | 6% | 3% | 0% | 0% | 16%
COc1cccc(C2=C(Nc3cccc(C(=O)O)c3)C(=O)NC2=O)c1 [SB-390770] | 9% | 9% | 0% | 0% | 0% | 0% | 4% | 0% | 0% | 24% | 0% | 0% | 0% | 0% | 39% | 9% | 21% | 0% | 20% | 0%
Cl.NS(=O)(=O)c1cccc(Nc2cc(-c3ccc(F)cc3)n[nH]2)c1 [GW824645] | 29% | 0% | 0% | 0% | 0% | 1% | 0% | 5% | 3% | 0% | 1% | 0% | 0% | 0% | 2% | 0% | 0% | 0% | 0% | 0%
COc1ccc(-c2coc3ccc(-c4nnc(SCc5cccc(C#N)c5)o4)cc23)cc1 | 0% | 0% | 0% | 0% | 18% | 9% | 0% | 0% | 5% | 0% | 0% | 9% | 0% | 0% | 5% | 47% | 10% | 0% | 57% | 0%
CCS(=O)(=O)c1ccc(OC)c(Nc2ncc(-c3ccc(F)cc3)o2)c1.Cl [GW591947] | 0% | 0% | 0% | 14% | 0% | 0% | 19% | 0% | 14% | 29% | 59% | 0% | 0% | 0% | 21% | 25% | 40% | 79% | 23% | 0%
CCC(=O)c1c(-c2ccccc2)c2cc(Cl)ccc2c(=O)n1Cc1cc(S(C)(=O)=O)n(CCC(C)(C)O)n1 | 2% | 0% | 20% | 0% | 10% | 38% | 0% | 17% | 10% | 0% | 17% | 40% | 13% | 19% | 2% | 0% | 1% | 9% | 2% | 6%
Cc1nnc(-c2ccc3ncn(-c4ccc(S(C)=O)cc4)c3c2)o1 (stereo not drawn) | 4% | 0% | 0% | 0% | 13% | 0% | 16% | 7% | 20% | 0% | 2% | 0% | 1% | 0% | 35% | 46% | 10% | 0% | 40% | 7%
Nc1nccc2scc(-c3ccc4c(c3)CCN4C(=O)Cc3ccccc3)c12 [GSK2576924] | 9% | 0% | 0% | 13% | 0% | 7% | 70% | 0% | 7% | 17% | 0% | 0% | 0% | 0% | 46% | 34% | 19% | 0% | 25% | 0%
COc1cc2nccc(Nc3ccc(OCc4ccc(NC(C)=O)cc4)cc3)c2cc1OC.Cl [GW440135] | 4% | 37% | 0% | 34% | 0% | 0% | 36% | 0% | 1% | 0% | 20% | 0% | 0% | 0% | 0% | 8% | 0% | 10% | 0% | 25%
COc1cc2ncn(-c3cc(OCc4ccc(S(C)(=O)=O)cc4)c(C(N)=O)s3)c2cc1OC [GW869979] | 0% | 14% | 16% | 9% | 0% | 0% | 0% | 0% | 0% | 0% | 0% | 15% | 18% | 0% | 29% | 17% | 1% | 0% | 0% | 5%
Cc1cc(Nc2nc(-c3cccc(C)n3)nc3ccccc23)ccn1 [GW872411] | 0% | 0% | 0% | 0% | 0% | 0% | 0% | 0% | 17% | 0% | 0% | 0% | 0% | 0% | 0% | 11% | 0% | 0% | 0% | 0%
CN1C(=O)C(Nc2ccccc2)=C(c2ccccc2)C1=O [SB-300079] | 12% | 9% | 0% | 11% | 5% | 6% | 13% | 1% | 4% | 13% | 19% | 0% | 0% | 0% | 4% | 0% | 18% | 0% | 0% | 0%
COc1cc2ncn(-c3cc(OCCCc4ccccc4)c(C(N)=O)s3)c2cc1OC [GSK205189] | 1% | 0% | 0% | 0% | 0% | 0% | 4% | 0% | 5% | 7% | 0% | 2% | 0% | 0% | 10% | 19% | 0% | 0% | 9% | 0%
Nc1nc(-c2ccccc2F)c(-c2ccnc3ccccc23)s1 [GW560459] | 0% | 11% | 0% | 32% | 0% | 0% | 39% | 0% | 0% | 26% | 0% | 0% | 0% | 14% | 30% | 12% | 0% | 8% | 7% | 24%
